Compound activity from PubChem BioAssay.
Pf growth 96h: P. falciparum growth inhibition at 96 hour, primary screen for plastid delayed-death inhibitors. Potency, µM (highest dose often 28.7 µM), for the others: top-dose activity change, negative = inhibition, hits mostly inhibitors. P. falciparum luciferase reporter growth, 96 h. hit rate 6.9% among 320,000. AID 504834
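Readout is luminescence from an integrated firefly luciferase in P. falciparum. Red cells, 2% hematocrit and 0.05% parasitemia final, were cultured with compound through two parasite generations (96 hours) at 37 C, 5% CO2.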
Vaccinia Venus: vaccinia inhibition (Venus reporter) | Potency, µM (highest dose often 36.5 µM), for inactives: at the highest dose activity change, negative = inhibition, hits mostly inhibitors | hit rate 0.46% among 330,000 | AID 720580 | Vaccinia virus Venus reporter expression, fluorescence; calls by dose curve; tested in A549 cells; further: nearly all actives have a fitted effect of over 30% in size
Vaccinia mCherry: inhibitors of vaccinia virus infection (mCherry reporter signal) | hit rate 0.63% among 310,000 | Vaccinia virus mCherry reporter infection, fluorescence | Potency, µM (top dose mostly 36.5 µM), without a hit: top-dose activity change, negative = inhibition, actives largely listed as inhibitors | AID 720579; calls by dose curve; tested in A549 cells; further: nearly all actives have a fitted effect of over 35% in size
AMA1 RON2 block: AMA1-RON2 (P. falciparum) interaction inhibition. AlphaScreen AMA1-biotinylated RON2 peptide binding. Potency, µM (titrated, usually from 58.2 µM), for inactives: top-dose activity change, negative = inhibition, hits mostly inhibitors. hit rate 0.2% among 360,000. AID 720542;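 further: 0% = vehicle wells and -100% = peptide control; nearly all actives have a fitted effect of over 45% in size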
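AMA1 (3D7) with his tag at 25 nM final met compounds first, then biotinylated RON2 peptide at 25 nM; detection used donor plus acceptor beads, 10 µg/mL apiece, read by AlphaScreen after 30 min at room temperature.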
Pf growth 48h: P. falciparum growth inhibition at 48 hours (one generation); P. falciparum luciferase growth in erythrocytes, 48 h; Potency, µM (top dose mostly 28.7 µM), inactives show at the highest dose activity change, negative = inhibition, most hits filed as inhibitors; hit rate 5.9% among 310,000
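Compounds are pin-transferred into medium, infected erythrocytes (2% hematocrit, 0.1% parasitemia final) are added, and plates sit one parasite generation at 37 C in 5% CO2. Detection reagent is then added and luminescence measured.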
An asterisk follows results filed as active; i = inactive; ? = inconclusive; nt = no result shown; [ ] = dose if it differs, or a comment. A selection: hits, their analogues and other compounds. The true share with any hit is near 8.7%. Unless noted, the call rests on the fitted dose curve; in most records, active means well fitted curve in the direction sought with a large enough effect; inconclusive means small, poorly fitted or top-dose-only effect, or another doubt; inactive means no such curve, though single readings can be large; an effect the other way counts as inactive or inconclusive. Unless noted, on the % scale 0 is the no-effect control and ±100 the full control effect; potency means the concentration at half of the fitted maximal effect.

SMILES	Pf growth 96h	Vaccinia Venus	Vaccinia mCherry	AMA1 RON2 block	Pf growth 48h
Cc1csc(N2CCN(c3cc4c(cc3Cl)nc(-c3ccncc3)n4CCCN3CCCC3)CC2)n1	3.7µM*	?	-25.1%	-16.4%	?
O=C(NCC1(N2CCOCC2)CCCC1)c1cnn(-c2nccc(-c3cccs3)n2)c1C1CC1	nt	10.4%	-10.9%	nt	nt
CCC(C)n1c(=O)c(C(=O)Nc2ccccc2S(N)(=O)=O)c(O)c2ccccc21 (configuration not stated)	9.28µM*	?	12.6µM*	84.6%	1.7%
CN1CCN(c2ccc(NC(=O)c3cccc(OCc4ccccc4)c3)cc2)CC1	nt	-22.9%	nt	?	10.4µM*
CN(C)c1ccc(C=Nc2ccc(N(C)C)cc2)cc1	-19.1%	19.6%	nt	?	?
CCOC(=O)c1cc(-c2ccc(F)cc2)n(CCC(=O)Nc2nc3cc(C)c(C)cc3s2)c1C	nt	-19.9%	-16.6%	nt	nt
CC1CCN(S(=O)(=O)c2ccc3c(ccc(=O)n3CC(=O)NCc3ccccc3Cl)c2)CC1	nt	-4.1%	-11.9%	nt	nt
Cc1ccc(Cn2c(SCc3ccc(C(=O)O)cc3)nc3cccnc32)cc1	nt	-5.5%	-8.5%	nt	nt
Cn1cnnc1Sc1ccc(CN2CCOc3ccc(C4=CCCCC4)cc3C2)o1	nt	-14.8%	-17.9%	nt	nt
CCN(CC)c1nc2nonc2nc1N(CC)CC	4.65µM*	-9.9%	-5.9%	-6.1%	-21.6%
COc1ccc(N2CCN(C(=O)CCn3nc(C)c(S(=O)(=O)N4CCCC4)c3C)CC2)cc1	nt	-15.1%	-15.0%	nt	nt
COc1ccc(S(=O)(=O)N(C)C)cc1NC(C)C(=O)Nc1cccc(C#N)c1 (configuration not stated)	?	-3.1%	-7.1%	-7.2%	2.94µM*
COc1cccc(CC(NC(C)=O)C(=O)NC2CCN(c3c4c(nc5ncnn35)CCC4)CC2)c1 (configuration not stated)	nt	-10.4%	-16.2%	-1.2%	nt
Cc1ccc(C)c(COc2coc(CN3CCN(C(=O)c4ccco4)CC3)cc2=O)c1	?	-22.8%	-19.2%	8.4%	11.7µM*
CCNc1nc(Oc2ccc(=O)n(-c3ccccc3)n2)nc(N2CCOCC2)n1	?	-13.1%	nt	4.7%	-3.3%
NCCCC[C@H]1CN=C(N)N1CCCCC1CCCCC1	nt	-15.3%	i	0.0%	nt
COc1ccc(C2c3cc(OC)c(OC)cc3CC(=O)N2c2cccc(C#N)c2)cc1 (configuration not stated)	nt	-12.1%	-11.5%	nt	nt
COc1cc(C(Nc2ccccn2)c2ccc3ccc(C)nc3c2O)cc(OC)c1O (configuration not stated)	-8.7%	?	12.6µM*	-10.2%	?
CCn1c(N)c(C(=O)Nc2ccccc2C(=O)OC)sc1=S	13.1µM*	-11.4%	i	1.1%	61.4%
CC1CC(=O)c2c(cc3c(-c4c(O)cc(O)c5c(O)c6c(cc45)OC(C)CC6=O)c(O)cc(O)c3c2O)O1 (configuration not stated)	5.7%	14.1µM*	10µM*	?	0.415µM*
Cc1ccccc1-c1noc(CSc2nc(-c3ccc(F)cc3)cc(=O)[nH]2)n1	nt	-8.4%	i	nt	nt
O=C(COC(=O)c1ccccc1OCc1cccc(Br)c1)Nc1ccc(Br)cc1	nt	-16.8%	-6.8%	nt	nt
COC(=O)c1nc(-c2ccc3c(n2)C(=O)C(N)=C(OC)C3=O)c(N)c(-c2ccc(OC)c(OC)c2O)c1C	?	-5.1%	-8.4%	59.3%	0.0928µM*
CCOc1ccc2nc(N(CCCN(C)C)C(=O)c3ccc4c(c3)CCCC4)sc2c1	5.86µM*	nt	nt	-11.7%	?
CCOc1cc(-c2c(C#N)c(N)nc3c2CCc2ccccc2-3)ccc1O	-4.4%	?	?	4.4%	?
SMILES	Pf growth 96h	Vaccinia Venus	Vaccinia mCherry	AMA1 RON2 block	Pf growth 48h
CC1CCCN(C2=NC(=O)/C(=C/c3cn(-c4ccccc4)nc3-c3cccc(S(=O)(=O)N(C)C)c3)S2)C1 (configuration not stated)	1.65µM*	-12.6%	nt	-2.9%	?
C=CCOc1c(Cl)cc(C2NC(=O)NC(C)=C2C(=O)OC)cc1Cl (configuration not stated)	nt	-19.4%	?	1.4%	9.28µM*
CN(C)c1cc2c3ccccc3ccc2c2ccccc12	nt	-5.7%	-12.8%	nt	nt
O=C(CN1C(=O)COc2ccccc21)c1ccc(Cl)cc1	10.4µM*	nt	nt	-11.5%	-3.3%
CN(C)S(=O)(=O)c1cccc(NC(=O)COc2cccc(C#N)c2)c1	7.8%	-7.2%	-17.0%	-10.8%	21.9%
COC(=O)C1CCN(c2nc(CN(C)C3CCOC3)nc3cc(OC)c(OC)cc23)CC1 (configuration not stated)	nt	13.0%	2.9%	nt	nt
COC(=O)Cc1cc(=O)[nH]c(/N=C(\N)Nc2cccc(C)c2)n1	11.7µM*	-5.1%	-4.5%	61.9%	19.4%
CCN1CCC(N(Cc2ccc(F)cc2)C(=O)Nc2cccc(C(F)(F)F)c2)CC1	nt	-15.8%	-19.8%	nt	nt
CCNC(=O)C1CCN(c2nnc(C)c3c(C)n(-c4ccc(OC)cc4)nc23)CC1	nt	-3.0%	-16.5%	nt	nt
CCc1nc2nc(C)c(NS(=O)(=O)c3ccc(C(C)(C)C)cc3)c(=O)n2[nH]1	nt	-7.9%	-1.8%	nt	nt
CCN(CC)CCN(Cc1cc2cc3c(cc2[nH]c1=O)OCCO3)C(=S)NCC(C)C	?	?	-15.2%	-3.5%	?
O=C(CN1C(=O)/C(=C/c2ccc(F)cc2)SC1=S)N1CCN(CCc2ccccn2)CC1	14.7µM*	nt	nt	29.1%	8.2%
COc1ccc(NC(=O)C2CCC(C(C)(C)C)CC2)cc1S(=O)(=O)N1CCOCC1 (configuration not stated)	13.1µM*	nt	nt	0.0%	?
CCN(c1ccccc1)S(=O)(=O)c1nnc(NC(=O)C(C)Oc2ccccc2)s1 (configuration not stated)	nt	-4.7%	-3.8%	nt	nt
CCc1ccc(C2C(C(=O)Nc3ccccc3OC)=C(C)Nc3c(C(=O)Nc4ccc(C)cc4)cnn32)cc1 (configuration not stated)	nt	-17.5%	i	nt	nt
CCc1ccc(NC(=O)C(=O)NCC(c2cccnc2)N2CCOCC2)cc1 (configuration not stated)	nt	-5.5%	2.2%	nt	nt
CCOc1ccc(-n2c(SCC(=O)Nc3ccc(F)cc3)nc3c([nH]c4ccccc43)c2=O)cc1	nt	-0.7%	-6.3%	nt	nt
COC(=O)C1=C(c2ccccc2OCc2ccccc2)C[C@@H]2CC[C@H]1N2C(=O)NCc1ccc(Cl)cc1	?	?	i	6.0%	9.28µM*
O=c1c2sc3ccccc3c2n(Cc2ccc(F)cc2Cl)c(=O)n1Cc1ccccc1	nt	-8.7%	-2.4%	nt	nt
COc1cccc(F)c1C(=O)NC(=O)Nc1ccc2nc(C)oc2c1	2.08µM*	-16.8%	-8.2%	-10.2%	2.08µM*
N#C/C(=C\c1ccccc1Br)C(=O)NC1CC1	1.47µM*	nt	nt	-7.6%	-17.7%
Cc1cc(C)nc(SCc2ccc(C(=O)N/N=C/c3ccncc3)cc2)n1	?	-18.3%	i	14.6%	-27.1%
